For 11 compounds, Potency and outcome results are on record in PubChem BioAssay (Tox21).

Experiment [1] has as its target Estrogen receptor beta (Homo sapiens) (UniProt Q92731). As to the kind of experiment: qHTS assay to identify small molecule agonists of the estrogen receptor beta (ER-beta) signaling pathway (AID 1259377; active = well fitted activation curve with a large enough effect in the signal ratio in the repeat runs, not every such curve was filed as active; the % refers to the signal ratio). The procedure, abridged:
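Read-out: beta-lactamase FRET fluorescence. Cell line: ER-beta-UAS-bla HEK293T in 2% charcoal-stripped FBS. Exposure: 16 hr at 37C. Substrate step: 2 h at room temperature.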
A general note: Quantitative high-throughput screening tests each substance at several concentrations.

Experiment [2] is described as follows: qHTS assay to identify small molecule agonists of the androgen receptor (AR) signaling pathway in the presence of an antagonist - cell viability counter screen (AID 1259379).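 Note: MDA-kb2 human breast cancer cells carrying an MMTV luciferase reporter; series mostly up to about 92 µM; nearly all actives have a fitted effect of over 25% in size.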 The procedure, abridged: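 MDA-kb2 viability measured by CellTiter-Fluor fluorescence in the same wells as the luciferase signal; nilutamide 3.0uM final; 15-point compound titration; 16 hr at 37C.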

Experiment [3] is described as follows: qHTS assay to identify small molecule agonists of the estrogen receptor beta (ER-beta) signaling pathway - cell viability counter screen (AID 1259380). Note: nearly all actives have a fitted effect of over 30% in size. Note: potency is the fitted concentration of half-maximal effect. The procedure, abridged:
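Measured: luminescence from CellTiter-Glo after 30 min at room temperature, added to wells already read for the LiveBLAzer FRET reporter (2 hr substrate); ER-beta-UAS-bla HEK293T cells had 16 hr compound treatment at 37C, 5% CO2.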

A short description of experiment [4]: qHTS assay to identify small molecule antagonists of the estrogen receptor beta (ER-beta) signaling pathway - cell viability counter screen (AID 1259382). Note: series mostly up to about 92 µM; nearly all actives have a fitted effect of over 55% in size. The procedure, abridged: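 Readout: luminescence, CellTiter-Glo, same wells as bla assay. System: ER-beta-UAS-bla GripTite HEK293T, 2% charcoal-stripped FBS. Exposure: compounds plus 1nM 17-beta-estradiol, 16 hr, 37C.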

Experiment [5] in a line: qHTS assay to identify small molecule agonists of the estrogen receptor alpha (ER-alpha) signaling pathway in the presence of an antagonist - cell viability counter screen (AID 1259386).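 Note: series mostly up to about 92 µM; cells exposed to compounds for 22 h at 37 °C before the viability read; nearly all actives have a fitted effect of over 30% in size.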 The procedure, abridged: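 The test measures whether compounds kill ER-alpha reporter cells (VM7Luc4E2) under antagonist co-treatment (ICI-182,780, 10.0nM). Fluorescence from CellTiter-Fluor is read after a 22hr exposure.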

Experiment [6] addresses Progesterone receptor (Homo sapiens) (UniProt P06401). As to the kind of experiment: qHTS assay to identify small molecule agonists of the progesterone receptor (PR) signaling pathway (AID 1346784; calls by dose curve; note: nearly all actives have a fitted effect of over 30% in size). The procedure, abridged:
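Compounds were tested for PR agonism in HEK 293T cells bearing a beta-lactamase gene under UAS control. Treatment lasted 16 hr at 37C; signal came from fluorescence of a FRET substrate.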

The target is the same in experiment [7]. As to the kind of experiment: qHTS assay to identify small molecule antagonists of the progesterone receptor (PR) signaling pathway (AID 1346795; active = well fitted inhibition curve with a large enough effect in the signal ratio in the repeat runs, not every such curve was filed as active; the % refers to the signal ratio; note: potency is the fitted concentration of half-maximal effect). The procedure, abridged: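 In HEK293T cells bearing the PR-UAS-bla reporter, compound effects on promegestone-driven (1 nM) beta-lactamase expression are assessed after 16 hr using a fluorescent FRET substrate incubated 2 hr at room temperature.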

The nature of experiment [8]: qHTS assay to identify small molecule antagonists of the TGF-beta/Smad signaling pathway - cell viability counter screen (AID 1346824). Note: nearly all actives have a fitted effect of over 50% in size. The procedure, abridged:
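SBE-bla HEK 293T cells, incubated overnight, then compound plus 0.25 ng/mL TGF-beta1 (stock added) for 5 hr at 37 C. Viability was read in the same wells by CellTiter-Glo luminescence after 30 min at room temperature.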

Experiment [9] can be described thus: qHTS assay to identify small molecule agonists of the TGF-beta/Smad signaling pathway - cell viability counter screen (AID 1346829). Note: top concentration of the series differs between compounds; nearly all actives have a fitted effect of over 45% in size. The procedure, abridged: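 Compound-treated SBE-bla HEK 293T cells (5 hr, 37 C) were assessed for viability with CellTiter-Glo in parallel with the reporter read.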
Experiment [10] in a line: qHTS assay to identify small molecule agonists of the TGF-beta/Smad signaling pathway (AID 1346859; active = well fitted activation curve with a large enough effect in the signal ratio in the repeat runs, not every such curve was filed as active; the % refers to the signal ratio; note: series mostly up to about 77 µM). The procedure, abridged: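 Each well held 4,000 SBE-bla HEK 293T cells incubated overnight before compound addition; 5 hr later the cleavable FRET substrate went on for 2 hr at room temperature, and fluorescence was read at two emissions.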
The target in experiment [11] is Thyrotropin-releasing hormone receptor (Homo sapiens) (UniProt P34981). As to the kind of experiment: qHTS assay to identify small molecule antagonists of the thyrotropin-releasing hormone receptor (TRHR) signaling pathway (AID 1346877; active = well fitted inhibition curve with a large enough effect in the repeat runs, not every such curve was filed as active; note: series mostly up to about 51 µM). The procedure, abridged: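 Overnight-plated (18 h, 37 °C) HEK293 cells expressing TRHR were dye-loaded 2 h, treated with compound, then stimulated with TRH at 1 nM final. Fluorescence intensity was captured every second for 3 min.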
Thyrotropin-releasing hormone receptor (Homo sapiens), sequence (P34981 whole entry, looked up): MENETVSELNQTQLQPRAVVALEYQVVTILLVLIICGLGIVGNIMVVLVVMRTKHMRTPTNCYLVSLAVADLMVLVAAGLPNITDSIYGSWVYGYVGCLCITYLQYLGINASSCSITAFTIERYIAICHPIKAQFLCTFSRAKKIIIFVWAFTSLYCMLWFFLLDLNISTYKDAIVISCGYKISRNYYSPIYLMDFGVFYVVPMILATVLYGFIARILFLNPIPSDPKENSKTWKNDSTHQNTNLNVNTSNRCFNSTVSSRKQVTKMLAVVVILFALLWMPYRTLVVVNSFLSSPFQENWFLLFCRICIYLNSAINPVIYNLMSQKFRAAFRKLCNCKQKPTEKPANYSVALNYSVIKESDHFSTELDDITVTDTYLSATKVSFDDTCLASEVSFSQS

Experiment [12] shares this target. As to the kind of experiment: qHTS assay to identify small molecule agonists of the thyrotropin-releasing hormone receptor (TRHR) signaling pathway (AID 1346891; calls by dose curve; note: series mostly up to about 58 µM). The procedure, abridged:
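Screening of agonists relied on calcium signalling in HEK293 cells expressing human TRHR: dye loading 2 h at 37 °C preceded compound addition and a 3-min fluorescence time course.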

For experiment [13], the target named is Estrogen receptor (Homo sapiens) (UniProt P03372). As to the kind of experiment: qHTS assay to identify small molecule agonists of the estrogen receptor alpha (ER-alpha) signaling pathway in the presence of an antagonist (AID 1259383; calls by dose curve; note: top concentration of the series differs between compounds; nearly all actives have a fitted effect of over 15% in size). The procedure, abridged: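 Quantitative HTS confirmation: compounds titrated at 15 concentrations onto estrogen-deprived VM7Luc4E2 cells carrying a four-ERE luciferase construct, with ICI-182,780 present at 10.0nM final. Signal is luminescence after 22hr exposure.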
Estrogen receptor (Homo sapiens), sequence (P03372 whole entry, looked up): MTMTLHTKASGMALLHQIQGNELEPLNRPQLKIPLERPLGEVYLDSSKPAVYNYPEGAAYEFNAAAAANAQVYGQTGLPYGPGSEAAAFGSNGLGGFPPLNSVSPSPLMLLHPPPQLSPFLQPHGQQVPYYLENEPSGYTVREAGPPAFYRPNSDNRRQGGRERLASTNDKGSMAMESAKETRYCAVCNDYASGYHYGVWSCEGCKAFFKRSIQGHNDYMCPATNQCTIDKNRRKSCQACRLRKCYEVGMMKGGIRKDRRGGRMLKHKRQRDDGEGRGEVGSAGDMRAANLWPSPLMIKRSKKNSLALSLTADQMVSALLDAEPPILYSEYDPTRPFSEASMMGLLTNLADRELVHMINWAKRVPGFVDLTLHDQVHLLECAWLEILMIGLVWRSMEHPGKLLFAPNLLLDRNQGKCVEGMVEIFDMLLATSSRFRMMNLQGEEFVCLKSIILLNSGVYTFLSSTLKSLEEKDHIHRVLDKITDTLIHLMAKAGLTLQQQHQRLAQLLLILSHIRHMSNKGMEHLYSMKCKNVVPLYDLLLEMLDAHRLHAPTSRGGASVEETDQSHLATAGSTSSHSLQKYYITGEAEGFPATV

Experiment [14] is described as follows: qHTS assay to identify small molecule agonists of the progesterone receptor (PR) signaling pathway - cell viability counter screen (AID 1346799; calls by dose curve; note: nearly all actives have a fitted effect of over 45% in size; note: potency is the fitted concentration of half-maximal effect). The procedure, abridged:
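Here, 3,000 PR-UAS-bla HEK293T cells per well were treated with compounds for 16 hr after a 6 hr preincubation at 37C and 5% CO2; cell viability is the CellTiter-Glo luminescence signal.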

Experiment [15] concerns the target Thyrotropin receptor (Homo sapiens) (UniProt P16473). As to the kind of experiment: qHTS assay to identify small molecule antagonists of the thyroid stimulating hormone receptor (TSHR) signaling pathway (AID 1259385; calls by dose curve; note: nearly all actives have a fitted effect of over 20% in size). The procedure, abridged: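 TSHR-HEK293 cells (800/well) plated 18 h, then compounds with Ro20-1724 and TSH at 1.5 ng/mL final, 30 min at room temperature. cAMP quantified by HTRF (cAMP-d2/anti-cAMP-cryptate, 1 h); 15 concentrations in triplicate.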

Experiment [16] is described as follows: qHTS assay to identify small molecule antagonists of the progesterone receptor (PR) signaling pathway - cell viability counter screen (AID 1346798). Note: series mostly up to about 92 µM; nearly all actives have a fitted effect of over 50% in size. The procedure, abridged: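 Following a 4 hr attachment, PR-UAS-bla HEK293T cells in charcoal-stripped FBS medium were exposed to compounds with R5020 for 16 hr; CellTiter-Glo was added and luminescence read after 30 min at room temperature.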

Experiment [17] can be described thus: qHTS assay to identify small molecule agonists or antagonists of the thyroid stimulating hormone receptor (TSHR) signaling pathway - wild type cell line counter screen (AID 1259384; calls by dose curve). The procedure, abridged:
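Wild-type Hek293 cells, 800/well, 18 h at 37C, then compound with Ro20-1724 for 30 min RT. cAMP by HTRF (cAMP-d2/anti-cAMP cryptate), 1 h RT, fluorescence read. 15 concentrations, triplicates.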

The target in experiment [18] is Androgen receptor (Homo sapiens) (UniProt P10275). As to the kind of experiment: qHTS assay to identify small molecule agonists of the androgen receptor (AR) signaling pathway in the presence of an antagonist (AID 1259381; calls by dose curve; note: nearly all actives have a fitted effect of over 15% in size; note: potency is the fitted concentration of half-maximal effect). The procedure, abridged:
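Luminescent ONE-Glo read, 30min at room temperature, follows 16hr compound exposure (15 concentrations) of MDA-kb2 cells at 37C, 0% CO2, with nilutamide added at 3.0uM final.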

For experiment [19], the target named is Estrogen receptor beta (Homo sapiens) (UniProt Q92731). As to the kind of experiment: qHTS assay to identify small molecule antagonists of the estrogen receptor beta (ER-beta) signaling pathway (AID 1259378; active = well fitted inhibition curve with a large enough effect in the signal ratio in the repeat runs, not every such curve was filed as active; the % refers to the signal ratio). The procedure, abridged:
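ER-beta-UAS-bla HEK293T cells in 2% charcoal-stripped FBS medium treated with compound plus 1nM final 17-beta-estradiol for 16 hr at 37C. Beta-lactamase reporter read by FRET substrate fluorescence after 2 hours at room temperature.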

Results filed as inconclusive are left out. Calls of active or inactive are those of the source. Unless noted, calls come from the whole dose curve; as a rule, active = well fitted curve in the direction sought with a large enough effect in the repeat runs; inconclusive = weak or mixed curves; inactive = no such curve, though single readings can be large; an effect the other way counts as inactive or inconclusive.

Progesterone receptor (Homo sapiens), sequence (P06401 whole entry, looked up): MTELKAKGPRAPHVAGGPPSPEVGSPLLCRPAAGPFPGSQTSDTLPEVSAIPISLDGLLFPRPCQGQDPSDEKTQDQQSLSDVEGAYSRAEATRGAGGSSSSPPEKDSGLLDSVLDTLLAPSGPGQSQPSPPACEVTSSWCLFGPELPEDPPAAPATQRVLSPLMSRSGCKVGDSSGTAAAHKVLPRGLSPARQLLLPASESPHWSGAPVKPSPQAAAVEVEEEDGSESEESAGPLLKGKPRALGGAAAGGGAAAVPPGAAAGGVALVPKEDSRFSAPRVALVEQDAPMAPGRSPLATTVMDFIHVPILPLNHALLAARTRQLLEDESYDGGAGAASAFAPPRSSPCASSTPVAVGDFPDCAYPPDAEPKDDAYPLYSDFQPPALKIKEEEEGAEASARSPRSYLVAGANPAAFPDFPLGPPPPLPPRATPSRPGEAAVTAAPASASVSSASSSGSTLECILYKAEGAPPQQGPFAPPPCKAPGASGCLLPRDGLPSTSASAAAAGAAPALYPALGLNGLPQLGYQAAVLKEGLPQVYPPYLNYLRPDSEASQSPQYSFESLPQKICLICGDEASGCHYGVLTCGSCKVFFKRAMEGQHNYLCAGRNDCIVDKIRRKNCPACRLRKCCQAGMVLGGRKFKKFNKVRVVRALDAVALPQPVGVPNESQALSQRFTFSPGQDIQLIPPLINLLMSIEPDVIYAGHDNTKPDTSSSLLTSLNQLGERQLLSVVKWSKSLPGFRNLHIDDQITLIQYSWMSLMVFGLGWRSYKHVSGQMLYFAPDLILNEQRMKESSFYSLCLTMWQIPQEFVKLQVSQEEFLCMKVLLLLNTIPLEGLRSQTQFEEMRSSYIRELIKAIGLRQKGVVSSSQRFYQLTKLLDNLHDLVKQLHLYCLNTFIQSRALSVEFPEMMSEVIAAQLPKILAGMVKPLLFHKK
Estrogen receptor beta (Homo sapiens), sequence (Q92731 whole entry, looked up): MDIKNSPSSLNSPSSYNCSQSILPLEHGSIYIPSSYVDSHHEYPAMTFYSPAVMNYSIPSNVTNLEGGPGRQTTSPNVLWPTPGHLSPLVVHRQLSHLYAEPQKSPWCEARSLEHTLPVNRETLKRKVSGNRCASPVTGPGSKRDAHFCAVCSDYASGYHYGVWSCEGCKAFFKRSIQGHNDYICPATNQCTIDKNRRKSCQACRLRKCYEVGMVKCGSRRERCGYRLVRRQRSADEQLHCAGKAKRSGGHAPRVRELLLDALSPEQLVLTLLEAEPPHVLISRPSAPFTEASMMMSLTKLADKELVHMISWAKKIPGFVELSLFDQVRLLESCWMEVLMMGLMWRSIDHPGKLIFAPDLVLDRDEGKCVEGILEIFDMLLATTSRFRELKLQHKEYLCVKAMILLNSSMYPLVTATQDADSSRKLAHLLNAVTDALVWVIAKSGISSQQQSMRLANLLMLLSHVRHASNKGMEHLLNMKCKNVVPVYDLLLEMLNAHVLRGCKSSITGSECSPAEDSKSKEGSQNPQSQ
Thyrotropin receptor (Homo sapiens), sequence (P16473 whole entry, looked up): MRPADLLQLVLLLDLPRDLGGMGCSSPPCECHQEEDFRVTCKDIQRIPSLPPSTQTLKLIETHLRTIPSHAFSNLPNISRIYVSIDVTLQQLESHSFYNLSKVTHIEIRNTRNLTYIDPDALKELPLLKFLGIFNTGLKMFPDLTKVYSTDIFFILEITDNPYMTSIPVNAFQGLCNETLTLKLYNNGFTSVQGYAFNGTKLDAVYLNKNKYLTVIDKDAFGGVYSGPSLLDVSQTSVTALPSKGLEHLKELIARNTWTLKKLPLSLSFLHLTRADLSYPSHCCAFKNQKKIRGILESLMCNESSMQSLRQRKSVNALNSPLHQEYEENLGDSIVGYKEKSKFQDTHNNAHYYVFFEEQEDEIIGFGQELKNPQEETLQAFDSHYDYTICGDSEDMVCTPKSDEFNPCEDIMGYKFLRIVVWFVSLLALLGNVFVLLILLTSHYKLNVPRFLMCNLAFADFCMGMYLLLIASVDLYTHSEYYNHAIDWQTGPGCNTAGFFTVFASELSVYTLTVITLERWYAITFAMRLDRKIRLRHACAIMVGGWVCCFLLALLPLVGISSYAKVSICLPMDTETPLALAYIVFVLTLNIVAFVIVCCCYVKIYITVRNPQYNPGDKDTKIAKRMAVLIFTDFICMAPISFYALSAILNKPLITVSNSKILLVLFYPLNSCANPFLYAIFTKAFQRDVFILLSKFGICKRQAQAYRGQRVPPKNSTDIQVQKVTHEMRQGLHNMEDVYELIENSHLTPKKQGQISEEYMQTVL
Androgen receptor (Homo sapiens), sequence (P10275 whole entry, looked up): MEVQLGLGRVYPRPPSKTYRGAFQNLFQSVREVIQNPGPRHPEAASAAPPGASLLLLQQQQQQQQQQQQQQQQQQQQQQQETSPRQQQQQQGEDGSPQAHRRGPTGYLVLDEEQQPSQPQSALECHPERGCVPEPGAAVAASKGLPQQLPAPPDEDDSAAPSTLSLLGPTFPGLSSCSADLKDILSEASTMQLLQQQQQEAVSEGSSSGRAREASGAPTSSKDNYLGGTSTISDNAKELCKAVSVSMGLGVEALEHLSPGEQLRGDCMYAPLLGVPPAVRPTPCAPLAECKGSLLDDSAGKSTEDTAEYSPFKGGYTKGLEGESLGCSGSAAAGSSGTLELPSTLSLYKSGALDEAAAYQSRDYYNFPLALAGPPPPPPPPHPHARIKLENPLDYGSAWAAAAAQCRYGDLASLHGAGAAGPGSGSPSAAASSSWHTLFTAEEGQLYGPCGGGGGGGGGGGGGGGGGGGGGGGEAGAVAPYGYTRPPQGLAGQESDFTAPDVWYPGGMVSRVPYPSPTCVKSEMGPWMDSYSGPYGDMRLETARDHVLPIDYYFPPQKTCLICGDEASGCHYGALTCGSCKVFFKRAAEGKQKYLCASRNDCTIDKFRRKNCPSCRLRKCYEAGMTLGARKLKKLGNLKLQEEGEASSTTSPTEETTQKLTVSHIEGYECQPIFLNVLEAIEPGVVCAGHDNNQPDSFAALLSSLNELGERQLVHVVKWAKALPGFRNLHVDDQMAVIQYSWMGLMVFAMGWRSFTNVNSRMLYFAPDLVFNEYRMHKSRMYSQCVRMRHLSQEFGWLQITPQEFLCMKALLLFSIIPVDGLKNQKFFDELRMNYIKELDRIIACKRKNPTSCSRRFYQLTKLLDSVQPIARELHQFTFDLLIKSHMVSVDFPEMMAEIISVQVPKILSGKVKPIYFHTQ

Take `CC(C)OC(=O)C(C)N(C(=O)c1ccccc1)c1ccc(F)c(Cl)c1` (stereo not drawn): the Potency result in experiment [1], in [2], in [3], in experiment [4], in experiment [5] and in [6] was “inactive” in each case. Besides, the Potency result in experiment [8], in experiment [10] and in experiment [12] was “inactive” throughout. Further, the Potency in [7] was 24.3 µM (active). The outcome in experiment [9] and in experiment [11] was inactive.

As for `C[C@H](CCC(=O)O)[C@H]1CC[C@H]2[C@@H]3CC[C@@H]4C[C@H](O)CC[C@]4(C)[C@H]3C[C@H](O)[C@]12C`, the Potency result in [1], in [13], in [5] and in experiment [8] was “inactive” in each case. The Potency in [3] is 48.7 µM (active); in experiment [14] it was 54.6 µM (active). Besides, the call in experiment [9] and in [11] was inactive.

In the case of `CCCCC(CC)CN1C(=O)C2C3C=CC(C3)C2C1=O` (stereo not drawn), the Potency result in experiment [1], in experiment [2], in [4], in experiment [13], in experiment [15] and in [6] was “inactive” in each case. Moreover, the Potency result in experiment [16], in [8] and in experiment [10] was “inactive” each time. The Potency in [7] was 34.4 µM (active). For the same compound, the outcome in [9] and in experiment [11] was inactive.

In the case of `C[N+]1(CC2COC(c3ccccc3)(C3CCCCC3)O2)CCCCC1` (stereo not drawn), the Potency entry in [1], in experiment [3], in [4], in experiment [13], in experiment [15] and in experiment [5] was “inactive” in each case. Also, the Potency entry in experiment [6], in [7], in experiment [16], in [14], in experiment [8] and in experiment [10] was “inactive” in each case. Also, in [9], the compound was classed as inactive.

As for `CCCCCCCCCCCc1ccccc1`, the Potency result in [2], in [3], in experiment [4], in [13], in [17] and in [15] was “inactive” each time. For the same compound, the Potency entry in experiment [5], in experiment [6], in experiment [14] and in experiment [10] was “inactive” throughout. For the same compound, the outcome in [9] and in experiment [11] was inactive.

Take `C[C@@H]1C[C@H]2O[C@@]3(O[C@@H]2C(C)(C)O)[C@H](O)[C@@]2(C)[C@@H]4CC[C@H]5C(C)(C)[C@@H](O[C@@H]6OC[C@@H](O)[C@H](O)[C@H]6O)CC[C@@]56C[C@@]46CC[C@]2(C)[C@@H]13`: the Potency result in [1], in experiment [2], in [18], in experiment [4], in [13] and in [17] was “inactive” throughout. Besides, the Potency entry in [15], in [6], in experiment [16], in experiment [8] and in experiment [12] was “inactive” each time. Also, the outcome in experiment [9] and in [11] was inactive.

Consider `C[C@@H]1C[C@H]2[C@@H]3CCC4=CC(=O)C=C[C@]4(C)[C@@]3(F)[C@@H](O)C[C@]2(C)[C@@]1(O)C(=O)COC(=O)c1ccncc1`, for which the Potency entry in experiment [2], in [4], in experiment [13], in experiment [17], in experiment [5] and in experiment [16] was “inactive” in each case. For the same compound, the Potency entry in experiment [8] and in experiment [10] was “inactive” each time. The Potency was 29.8 µM (active) in [3] and 0.0067 µM (active) in [18]. In experiment [9], the result was inactive.

As for `Nc1ncn([C@H]2C[C@H](O)[C@@H](CO)O2)c(=O)n1`, the Potency entry in experiment [1], in experiment [2], in experiment [3], in experiment [4], in [5] and in experiment [6] was “inactive” throughout. The Potency entry in experiment [16], in experiment [14], in experiment [8], in experiment [10] and in experiment [12] was “inactive” throughout. Besides, the outcome in [9] and in experiment [11] was inactive.

On to `c1cc(CCCc2ccncc2)ccn1`, for which the Potency result in [19], in experiment [2], in experiment [3], in [4], in experiment [13] and in experiment [17] was “inactive” in each case. Also, the Potency result in experiment [15], in experiment [5], in experiment [6], in experiment [16], in [8] and in experiment [10] was “inactive” in each case. In addition, the Potency result in [12] was “inactive”. In addition, the call in experiment [9] and in [11] was inactive.

In the case of `C[Si](C)(CCCN)O[Si](C)(C)CCCN`, the Potency entry in [2], in experiment [3], in experiment [4], in experiment [13], in [17] and in [15] was “inactive” in each case. The Potency entry in [6], in experiment [7] and in [16] was “inactive” throughout. In addition, the call in experiment [9] and in [11] was inactive.

Consider `C/C=C/C=C/CO`, for which the Potency result in [19], in experiment [2], in experiment [3], in [4], in experiment [17] and in experiment [15] was “inactive” in each case. For the same compound, the Potency result in experiment [5], in experiment [7], in [16], in experiment [14], in [8] and in [10] was “inactive” throughout. Also, in experiment [9], the outcome was inactive.
